CHOP inhibitor: inhibitors of CHOP induction in ER stress response; CHO-K1 CHOP-promoter luciferase, tunicamycin-induced, 15-18 h; AID 2732; 220,000 compounds, 3.8% hits; inhibition, % at 10 µM;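 active means compounds that reduced the stress-induced luciferase reporter signal by more than about 70% of percent inhibition, limit read from the data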;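 further: 0% = tunicamycin plus vehicle and 100% = wells without tunicamycin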
RAM inhibit: blocks the yeast RAM network; S. cerevisiae dse1pr::URA3 reporter, 5-FOA growth OD615, 2 d; analog-sensitive cbk1-as2 kinase mutant strain; inhibition, % at 50 µM; 190,000 compounds, 1.8% hits; AID 868;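 active means inhibition above a set limit, 3 SD over mean compound inhibition, cut at about 8.4% in these data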;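 further: 0% = DMSO-only wells with no growth and 100% = 10 µM 1-NA-PP1 full growth; inhibition rescues growth on 5-FOA so higher OD means more RAM inhibition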
WT yeast gro inh: growth inhibition of WT yeast, mitochondrial fusion screen | inhibition, % at 10 µM | 190,000 compounds, 2.1% hits | AID 1362 | mitochondrial fusion phenotypic screen, WT strain; in the data active means inhibition above about 58%; tested in S. cerevisiae
Lmaj promast: inhibitors of Leishmania major promastigote growth | Leishmania major promastigotes, resazurin fluorescence viability | inhibition, % at 10 µM | 200,000 compounds, 9% hits | AID 1063; in the data active means inhibition above about 50%;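 further: promastigotes grown with compound for 44 hours at 28 °C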
Numbers without * were called inactive. This is a sample that favours compounds with a hit; in the whole collection about 13% have one here.

For O=[N+]([O-])c1nn(-c2ccc3c(c2)OCCO3)n(O)c1=NC1CCN(Cc2ccccc2)CC1 the results were CHOP inhibitor 22.4, RAM inhibit 0.9, WT yeast gro inh -3.9 and Lmaj promast 76.3*.
For Cc1ccccc1Nc1c([N+](=O)[O-])ccc2c1=NC1(CCCCC1)N=2 the results were CHOP inhibitor 75.7*, RAM inhibit 2.7, WT yeast gro inh 16.2 and Lmaj promast -0.6.
O=C(CN1CCC(O)(c2cccc(F)c2)CC1)NCCc1c[nH]c2ccccc12 was read as CHOP inhibitor 9.1.
`CN1N=C(C(C)(C)C)CSC1=Nc1ccccc1` gave CHOP inhibitor -6.6.
Cc1ccc(C)c(Nc2ncnc(N)c2[N+](=O)[O-])c1 was read as CHOP inhibitor 1.6, RAM inhibit 3.4, WT yeast gro inh -7.5 and Lmaj promast 61.0*.
Oc1c(Br)cc(Br)cc1CNc1ccc(F)cc1 was read as CHOP inhibitor 16.2, RAM inhibit -0.4, WT yeast gro inh 83.0* and Lmaj promast -15.2.
For CCOC(=O)c1[nH]c2ccc(OCC)cc2c1NC(=O)CN1CCCC(C)C1 (stereo not given) the results were CHOP inhibitor -4.3, RAM inhibit 1.1, WT yeast gro inh -16.4 and Lmaj promast 31.1.
`Cc1cccc(CN(C(=S)Nc2c(C)cccc2C)c2cccnc2)c1` gave CHOP inhibitor 9.6, RAM inhibit 1.1, WT yeast gro inh 15.1 and Lmaj promast 86.8*.
`COC(=O)N/N=C/C1=CCC2CC1C2(C)C` (stereo not given) gave CHOP inhibitor 0.6, RAM inhibit 1.6, WT yeast gro inh 22.4 and Lmaj promast 58.1*.
`CCCOC(=O)c1ccc(NC(=O)c2nc3nc(C)cc(C)n3n2)cc1` gave CHOP inhibitor 20.1, RAM inhibit 3.5, WT yeast gro inh 9.2 and Lmaj promast 6.8.
CCC(=O)NNC(=O)c1c(O)c2ccccc2[nH]c1=O was read as CHOP inhibitor 22.0, RAM inhibit 0.5, WT yeast gro inh -9.5 and Lmaj promast -4.2.
COc1cc(NC(=O)c2cc3sccc3n2C)cc(OC)c1 was read as CHOP inhibitor 75.0*, RAM inhibit 3.3, WT yeast gro inh 31.8 and Lmaj promast 5.4.
O=c1nc(SCc2c(F)cccc2Cl)nc(-c2ccccc2)[nH]1 was read as CHOP inhibitor 0.9.
`O=C(Cc1ccccc1)NCCc1ccc(Cl)cc1Cl` gave CHOP inhibitor 30.1, RAM inhibit 2.1, WT yeast gro inh -12.9 and Lmaj promast 54.3*.
Screening Cc1ccc2nc(NC3=NCN(Cc4ccc5c(c4)OCO5)CN3)nc(C)c2c1 returned Lmaj promast 100.5*.
Screening COc1ccc(C(=O)CSc2nc3ncccc3[nH]2)cc1OC returned CHOP inhibitor -5.1.
For CCOc1cc(/C=N/OC(C)=O)ccc1OCc1ccccc1 the results were CHOP inhibitor 3.2, RAM inhibit -0.2, WT yeast gro inh -2.0 and Lmaj promast 6.6.
CCN1CCN(CC(=O)c2ccc(OC)cc2)CC1 was read as CHOP inhibitor -11.3, RAM inhibit -0.2, WT yeast gro inh -17.9 and Lmaj promast -1.2.
COc1ccc(Cl)cc1S(=O)(=O)N1CCN(c2ccc(F)cc2)CC1 was read as CHOP inhibitor 33.4, RAM inhibit 1.7, WT yeast gro inh 17.5 and Lmaj promast 76.6*.
`O=C(CN1C(=O)/C(=C\C=C\c2ccccc2)SC1=S)Nc1ccc(F)cc1` gave CHOP inhibitor 88.6*, RAM inhibit 9.7*, WT yeast gro inh -7.2 and Lmaj promast 5.8.
Screening Nc1nc(-c2cccc(NS(=O)(=O)c3ccccc3)c2)cs1 returned CHOP inhibitor 2.5, RAM inhibit 1.1, WT yeast gro inh 3.6 and Lmaj promast 59.1*.
COc1cc(/C=C(\C#N)c2nc3ccc(C)cc3[nH]2)c([N+](=O)[O-])cc1OC was read as CHOP inhibitor 2.3, RAM inhibit -0.5, WT yeast gro inh 3.7 and Lmaj promast 98.2*.
Screening c1ccc(COc2ccc(OCCN3CCCC3)cc2)cc1 returned CHOP inhibitor -25.7, RAM inhibit -0.8, WT yeast gro inh 9.6 and Lmaj promast 100.3*.
Screening CNc1sc(C(=O)c2cccs2)c(N)c1-c1nc2ccccc2s1 returned CHOP inhibitor -11.3, RAM inhibit 0.4, WT yeast gro inh 6.0 and Lmaj promast 18.3.
`NS(=O)(=O)c1ccc(CCNc2ncnc3c2c(-c2ccccc2)cn3-c2ccc(F)cc2)cc1` gave CHOP inhibitor 74.6*, RAM inhibit 0.9, WT yeast gro inh 36.0 and Lmaj promast -4.0.
